Results on 37 molecules are retold here after PubChem BioAssay AID504710 (Sanford-Burnham Center for Chemical Genomics, 2011).

In general, inhibition refers to the drop in the measured response relative to a control, in per cent.

Unmarked numbers belong to inactive results. The source made the active and inactive calls.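 How the source made its calls: active means inhibition reaching about 16% in any single replicate (limit read from the data); inactive means the rest.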

In this test the target is Hexokinase HKDC1 (Homo sapiens) (UniProt Q2TB90). Put plainly: compounds lowering human HKDC1 activity – biochemical, single concentration, confirmation (AID 504710). The note with it: recombinant HKDC1, G6PDH/diaphorase/resazurin fluorescence; at 20 µM; stronger effect = higher value. (Resazurin is reduced to fluorescent resorufin, in cell work by metabolically active cells.)
Hexokinase HKDC1 (Homo sapiens), sequence (Q2TB90 whole entry, looked up): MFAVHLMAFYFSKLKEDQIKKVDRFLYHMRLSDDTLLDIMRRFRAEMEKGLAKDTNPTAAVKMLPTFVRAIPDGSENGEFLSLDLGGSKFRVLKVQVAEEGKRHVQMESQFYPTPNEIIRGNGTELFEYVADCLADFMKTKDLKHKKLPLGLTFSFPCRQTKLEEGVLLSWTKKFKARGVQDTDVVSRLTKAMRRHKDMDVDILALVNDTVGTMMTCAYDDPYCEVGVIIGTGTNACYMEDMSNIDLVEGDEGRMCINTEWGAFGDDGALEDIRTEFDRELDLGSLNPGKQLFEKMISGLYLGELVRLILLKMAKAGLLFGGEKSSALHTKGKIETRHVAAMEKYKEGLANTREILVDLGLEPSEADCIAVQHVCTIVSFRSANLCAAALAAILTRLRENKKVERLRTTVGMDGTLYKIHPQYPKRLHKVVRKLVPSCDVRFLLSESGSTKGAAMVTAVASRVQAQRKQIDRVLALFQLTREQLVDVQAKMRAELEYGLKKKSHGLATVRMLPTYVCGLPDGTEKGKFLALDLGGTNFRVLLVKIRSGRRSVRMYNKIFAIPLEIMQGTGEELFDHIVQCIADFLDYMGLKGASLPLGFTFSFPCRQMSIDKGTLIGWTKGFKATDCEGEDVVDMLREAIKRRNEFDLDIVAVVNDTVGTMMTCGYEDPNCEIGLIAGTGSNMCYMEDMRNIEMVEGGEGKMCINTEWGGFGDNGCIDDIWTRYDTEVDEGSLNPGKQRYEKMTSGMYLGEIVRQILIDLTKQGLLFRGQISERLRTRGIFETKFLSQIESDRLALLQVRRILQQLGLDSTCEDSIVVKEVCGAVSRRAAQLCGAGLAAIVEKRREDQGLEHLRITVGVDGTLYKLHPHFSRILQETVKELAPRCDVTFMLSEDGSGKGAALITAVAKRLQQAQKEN
`Cc1oc2c(c1C(=O)c1ccc(Cl)cc1)C(=O)C(=O)c1ccccc1-2`: the inhibition was 46.1% (active). Next, `O=S(=O)(Nc1cc(Sc2ncn[nH]2)c(O)c2ccccc12)c1ccccc1`: 48.4% (active). As for `O=Cc1[nH]c2ccccc2c1N(C(=O)CCl)c1ccccc1`, the figure is 34% (active); as for `CC(C)(C)c1nnc(N/N=C/c2cc(Br)ccc2O)n(N)c1=O`, -48.8%; as for `CCC1=NN2C(=N)/C(=C\c3ccc(OCc4cc(=O)n5nc(CC)sc5n4)c(OC)c3)C(=O)N=C2S1`, 22.8% (active). Next, `CC(=O)/C(=N\Nc1ccc(Cl)cc1Cl)Sc1cccc2cccnc12`: -44.8%. As for `O=C(CSc1n[nH]c(-c2cccnc2)n1)Nc1ccc([N+](=O)[O-])cc1Br`, the inhibition is 56.4% (active). As for `CCOc1ccc(/C=C2/SC(=S)N(CCC(=O)Nc3ccc(C(=O)O)cc3)C2=O)cc1`, the figure is -41.5%; as for `COC(=O)c1c(NC(C)=O)sc(Cc2ccccc2)c1C`, -37.8%.

Turning to `Cc1cc(C)nc(/N=c2/ssnc2Cl)c1`, the inhibition is -84.2%. Next, `COc1ccc(S(=O)(=O)Nc2cc(SCC(=O)O)c(O)c3ccccc23)cc1`: 47.2% (active); `CCc1c(C)c(C#N)c2nc3ccccc3n2c1NC`: -43.3%.

On to `CCN(CC)c1ccc2c(c1)oc(=O)c1c(Cl)cc(=O)oc12`, for which the inhibition was 47.7% (active). As for `CC(=NNc1nc2ccccc2o1)c1cc2ccccc2cn1`, the figure is -77.2%. For `O=C1C(Cl)=C(NCc2cccnc2)C(=O)c2ccccc21`, the inhibition was -45.1%. As for `O=C1C(Cl)=C(N2CCC(C(=O)O)CC2)C(=O)c2ccccc21`, the figure is 57.2% (active); as for `O=C1C(SCCO)=C(SCCO)C(=O)c2ccccc21`, 84.1% (active).

For the molecule `CC(NNC(=S)N1CCN(c2ccccn2)CC1)c1nccc2ccccc12` (configuration not stated), the inhibition was -74.7%. Next, `CC(=NNC(=S)Nc1cccc(C)c1)c1ccccn1`: -60.1%. Next, `COC(=O)c1ccccc1NC1=C/C(=N\S(=O)(=O)c2cccs2)c2ccccc2C1=O`: 62.6% (active); `Cn1c2ccccc2c(=O)c2c(=O)n(-c3ccc(F)cc3)c(-c3cccs3)nc21`: 66% (active); `Fc1ccc(N=C2NN=C(c3cc(F)ccc3F)CS2)cc1`: -132%. As for `O=C1C(=O)c2c(C(=O)c3ccccc3)coc2-c2ccccc21`, the figure is 53.2% (active); as for `O=C(O)c1ccc(S(=O)(=O)/N=C2\C=C(Nc3ccccc3F)C(=O)c3ccccc32)cc1`, 75.7% (active); as for `CC(C)(C=O)C1=CC(=O)c2ccccc2C1=O`, 41.2% (active). Regarding `O=S(=O)(NC1c2cccc3cccc(c23)C1N1CCNCC1)c1ccccc1` (configuration not stated), the inhibition is -94.7%.

Regarding `N#C/C(=C(/O)CCl)c1nc2c(s1)CCc1ccccc1-2`, the inhibition was 46.1% (active). Next, `O=S(=O)(Nc1ccc(O)c2ccccc12)c1cccs1`: 30.6% (active); `COc1ccc(C2=NNC(=Nc3cc(S(=O)(=O)N(C)C)ccc3C)SC2)c(OC)c1`: -120%. As for `COC(=O)c1ccc(NC(=O)CSc2n[nH]c(-c3ccncc3)n2)cc1`, the figure is 43% (active).

In the case of `O=C(O)c1ccc(NC2=C/C(=N/S(=O)(=O)c3ccccc3)c3ccccc3C2=O)cc1`, the inhibition is 76% (active).

For the molecule `CCN(CC)CCNc1cc(C)nc2c1C(=O)C(=O)C=C2N1CCCCC1`, the inhibition is 57.9% (active).

Take `CCOC(=O)C1=C(Cc2ccc(OC)cc2)C(=O)c2ccccc2C1=O`: the inhibition was 55.8% (active).

In the case of `O=C(CN(C(=O)CCC(=O)Nc1ccccn1)c1ccc2c(c1)OCO2)NCc1ccc(F)cc1`, the inhibition was 31.3% (active). With `C=CCN1C=C2C(=O)C(C)(OC(=O)CCC(=O)OC)C(=O)C(Br)=C2C=C1c1ccc(OC)cc1` (configuration not stated), the inhibition was 57.5% (active). Next, `CCN(CC)C(=O)c1ccc(C(=O)c2c(C)cc(C)cc2C)cc1`: -40.1%; `CCOC(=O)c1c(C)[nH]c(C2=NNC(=Nc3ccccc3)SC2)c1C`: -141%.
